Screen size: about 310,000 compounds; about 14,000 (4.5%) showed an effect of 50% or more. Effects have a minus sign here. The full list was thinned out, with strong results kept by preference.
Target: human ether-à-go-go-related gene (hERG) potassium channel (human, UniProt Q12809)
Experiment: primary screen, population patch clamp on CHO cells stably expressing hERG; higher = less effect of the substance
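Note: peak tail current of the secondary pulse compared with the same well before compound.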

Sequence of human ether-à-go-go-related gene (hERG) potassium channel (Q12809 whole entry, looked up): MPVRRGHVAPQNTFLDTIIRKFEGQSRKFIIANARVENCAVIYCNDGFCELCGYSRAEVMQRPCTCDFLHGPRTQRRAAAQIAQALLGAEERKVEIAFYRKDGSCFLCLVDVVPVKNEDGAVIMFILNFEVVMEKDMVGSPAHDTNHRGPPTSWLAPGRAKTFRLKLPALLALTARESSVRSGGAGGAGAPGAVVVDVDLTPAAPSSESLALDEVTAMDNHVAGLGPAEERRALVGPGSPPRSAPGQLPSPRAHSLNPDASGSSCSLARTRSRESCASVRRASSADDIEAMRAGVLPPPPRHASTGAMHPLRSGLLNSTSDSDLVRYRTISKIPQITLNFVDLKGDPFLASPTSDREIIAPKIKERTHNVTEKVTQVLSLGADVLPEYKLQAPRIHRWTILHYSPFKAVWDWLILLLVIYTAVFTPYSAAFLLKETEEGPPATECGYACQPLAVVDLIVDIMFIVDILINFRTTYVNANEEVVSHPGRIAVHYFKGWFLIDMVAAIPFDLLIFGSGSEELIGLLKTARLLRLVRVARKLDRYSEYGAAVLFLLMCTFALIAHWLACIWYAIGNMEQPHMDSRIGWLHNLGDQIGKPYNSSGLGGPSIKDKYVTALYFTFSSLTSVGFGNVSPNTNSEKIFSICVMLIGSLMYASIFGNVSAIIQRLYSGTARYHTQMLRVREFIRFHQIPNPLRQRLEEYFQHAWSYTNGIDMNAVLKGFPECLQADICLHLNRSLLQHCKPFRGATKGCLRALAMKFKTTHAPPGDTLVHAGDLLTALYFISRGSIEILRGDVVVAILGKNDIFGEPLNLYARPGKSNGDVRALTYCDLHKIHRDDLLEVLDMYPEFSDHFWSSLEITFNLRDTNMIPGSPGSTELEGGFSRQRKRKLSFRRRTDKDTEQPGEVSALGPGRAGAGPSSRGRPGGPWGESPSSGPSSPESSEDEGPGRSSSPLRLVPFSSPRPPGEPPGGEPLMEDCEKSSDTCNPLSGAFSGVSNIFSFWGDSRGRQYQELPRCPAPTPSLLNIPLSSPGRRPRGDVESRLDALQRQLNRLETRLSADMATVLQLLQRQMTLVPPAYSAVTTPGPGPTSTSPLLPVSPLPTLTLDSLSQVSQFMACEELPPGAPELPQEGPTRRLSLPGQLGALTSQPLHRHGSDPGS

Compared with Cn1c(=O)c2c(n(C)c1=O)=NC1(CCCCC1)ON=2, COc1ccc(CN2CCN(CCSc3ccc(C)cc3)CC2)c(OC)c1OC.O=C(O)C(=O)O is lower in “hERG current change (%, negative = inhibition) at 10uM” value: -15.4% for the first, -58.5% for the second.

First: O=C(NCc1ccco1)C1CCN(S(=O)(=O)N2CCOCC2)CC1
Second: COc1ccc(CN2CCN(S(=O)(=O)c3ccc(F)cc3)CC2)c(OC)c1OC.O=C(O)C(=O)O
The “hERG current change (%, negative = inhibition) at 10uM” value of the first is higher: -13.1% for the first, -23.4% for the second.

First: CCN1CCN(CCOc2ccc(Cl)cc2)CC1.O=C(O)C(=O)O
Second: COc1ccc(CN2CCN(CCCCOc3ccc(Cl)cc3)CC2)c(OC)c1OC.O=C(O)C(=O)O
The “hERG current change (%, negative = inhibition) at 10uM” value of the first is higher: -34.3% for the first, -74.4% for the second.

Compared with Cc1ccc(SCCN2CCN(Cc3ccccc3)CC2)cc1.O=C(O)C(=O)O, COc1cccc(CN2CCN(Cc3cccc(Oc4ccccc4)c3)CC2)c1OC.O=C(O)C(=O)O is higher in “hERG current change (%, negative = inhibition) at 10uM” value: -37% for the first, -21.7% for the second.

Compared with COc1ccc(CN2CCN(Cc3ccc(Br)cc3)CC2)c(OC)c1OC.O=C(O)C(=O)O, COc1ccc(CN2CCN(Cc3ccc(OC)c(OC)c3OC)CC2)cc1.O=C(O)C(=O)O is higher in “hERG current change (%, negative = inhibition) at 10uM” value: -69.7% for the first, -41.3% for the second.

Compared with COc1cccc(CN2CCN(Cc3cccc(Br)c3)CC2)c1OC.O=C(O)C(=O)O, COc1ccc(CN2CCN(Cc3cccc(Oc4ccccc4)c3)CC2)c(OC)c1OC.O=C(O)C(=O)O is lower in “hERG current change (%, negative = inhibition) at 10uM” value: -21.2% for the first, -58% for the second.

Compared with COc1ccc(CN2CCN(C(=O)c3cccc4ccccc34)CC2)c(OC)c1OC.O=C(O)C(=O)O, CN1CCN(Cc2cccc(Oc3ccccc3)c2)CC1 is lower in “hERG current change (%, negative = inhibition) at 10uM” value: 11.9% for the first, -28.2% for the second.

Going from COc1ccc(C(=O)NC(=S)N(CCC(C)C)c2c(N)n(Cc3ccccc3)c(=O)[nH]c2=O)cc1 to CC(C(=O)NCc1ccc(Cl)cc1)n1cccc1C(=O)c1ccccc1 (stereo not drawn), the “hERG current change (%, negative = inhibition) at 10uM” value falls from -5.8% to -21.4%.

Compared with CN1C(=O)/C(=C2\SC(=S)N(C(CCC(=O)O)C(=O)O)C2=O)c2ccccc21 (stereo not drawn), CC1=CC(=C2C(=O)NC(=S)NC2=O)C=C(C(F)(F)F)N1CCc1ccccc1 is lower in “hERG current change (%, negative = inhibition) at 10uM” value: 13% for the first, 12.9% for the second.

Compared with O=C(COc1ccc(F)cc1)c1ccc2c(c1)CCCC2, O=C(O)c1ccc(-c2nnn(Cc3ccccc3F)n2)cc1 is higher in “hERG current change (%, negative = inhibition) at 10uM” value: -5.65% for the first, 58.7% for the second.

Compared with CCOC(=O)NNc1nncc2ccccc12.Cl, CCOC(=O)C1C(=O)C=C(/C=C/c2ccccc2)CC1c1ccc(Cl)cc1 (stereo not drawn) is lower in “hERG current change (%, negative = inhibition) at 10uM” value: 2.17% for the first, -0.716% for the second.

Going from Cc1nn(-c2ccccc2)c(C)c1NC(=O)COC(=O)c1cccc(OC(F)F)c1 to CCN(CC)CC(O)COc1ccccc1C(=O)CCc1ccccc1 (stereo not drawn), the “hERG current change (%, negative = inhibition) at 10uM” value rises from -38.1% to -3.49%.

Compared with CCCc1nc(-c2ccc(-c3ccc(F)cc3)cc2)no1, CC(C)(C)NCC(O)COc1ccccc1C(=O)CCc1ccccc1.Cl (stereo not drawn) is lower in “hERG current change (%, negative = inhibition) at 10uM” value: 7.85% for the first, -69.9% for the second.

With CC(C)(C)NCC(O)COc1cccc2[nH]c(=O)[nH]c12.Cl (stereo not drawn) the “hERG current change (%, negative = inhibition) at 10uM” value was 7.11%.

— publication PMC4336329 (PLoS ONE, 2015)
